# Measurements taken from PubChem BioAssay AID2435 (The Scripps Research Institute Molecular Screening Center, 2010).
# Out of some 320,000 compounds screened, about 1,000 (0.31%) were called active.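 The calls were made as follows: active = activation above the mean of all tested compounds plus 3 SD, cutoff set per screening run (cut at about 20% in these data); inactive = the rest.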 Many of the other results were omitted from the sample, so actives are more common in it than they were.
# Biological target: Oxytocin receptor (Homo sapiens) (UniProt P30559)
# Sequence (P30559 whole entry, looked up): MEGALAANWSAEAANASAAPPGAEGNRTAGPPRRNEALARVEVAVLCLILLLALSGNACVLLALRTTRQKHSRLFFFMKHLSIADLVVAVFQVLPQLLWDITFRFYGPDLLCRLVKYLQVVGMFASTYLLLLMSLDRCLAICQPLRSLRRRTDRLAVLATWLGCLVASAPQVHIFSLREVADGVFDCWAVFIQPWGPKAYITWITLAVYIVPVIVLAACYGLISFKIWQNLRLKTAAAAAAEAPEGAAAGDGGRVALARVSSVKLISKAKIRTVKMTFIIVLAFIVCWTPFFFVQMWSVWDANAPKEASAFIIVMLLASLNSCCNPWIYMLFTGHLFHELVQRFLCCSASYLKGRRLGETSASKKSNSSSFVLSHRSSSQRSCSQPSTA
# Experiment: human OXTR agonists, primary screen, fluorescence, CHO-OTR cells, Fluo-8 calcium (AID 2435);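 also: peak over basal fluorescence ratio from a 100 s FLIPR kinetic read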
# Conditions: Fluo-8 calcium fluorescence, at 3 µM, active compounds read high, normalized: DMSO 0%, oxytocin 100%
row,Structure (SMILES),activation
1,Cc1ccc(O)c(NC(=O)COc2cc(C)ccc2C)c1,0.92% (inactive)
2,CN(c1ccccc1)c1ccc(/C=c2\s/c(=C(/C#N)C(=O)C(C)(C)C)n(Cc3ccco3)c2=O)cc1,20.3% (active)
3,CC(C)C(=O)Nc1cccc(NC(=S)NC(=O)C(c2ccccc2)c2ccccc2)c1,4.03% (inactive)
4,CCc1nn(CCCC(=O)NC(C)c2ccccc2)c(=O)c2cc3occc3n12 (stereo unspecified),-0.99% (inactive)
5,CC(/C=C/c1ccccc1)=N\NC(=O)C1CC1(C)c1ccccc1 (stereo unspecified),-2.09% (inactive)
6,COc1ccc(C(C#N)N2N=C(C)CC2(C)C)cc1 (stereo unspecified),0.73% (inactive)
7,CCOC(=O)Cn1c(-c2cccnc2Cl)nc2ccccc21,0.33% (inactive)
8,COc1cccc(CNC(=O)c2nnn(CC(=O)Nc3cc(Cl)ccc3C)c2N)c1,2.37% (inactive)
9,C[C@@H]1O[C@@H](OC[C@H]2O[C@@H](Oc3c(-c4ccc(O)cc4)oc4cc(O)cc(O)c4c3=O)[C@H](O)[C@@H](O)[C@@H]2O)[C@H](O)[C@H](O)[C@H]1O,-0.01% (inactive)
10,COc1ccc(NC(=O)Cn2nnc(C(=O)NCCc3ccc(OC)c(OC)c3)c2N)cc1,-0.34% (inactive)
11,Cc1c(CCOC(=O)CC23CC4CC(CC(C)(C4)C2)C3)sc[n+]1Cc1ccc([N+](=O)[O-])cc1,-1.22% (inactive)
12,CC1(C)C2CC[C@]3(C)C(CC=C4[C@@H]5C[C@@](C)(CO)CC[C@]5(C(=O)O)CC[C@]43C)[C@@]2(C)CC[C@@H]1O (stereo partly specified),0.42% (inactive)
13,NC(=O)C1=C[C@H](c2csc3ccccc23)C[C@H](OCc2ccc(CO)cc2)O1,25.9% (active)
14,COc1cccc2cc(S(=O)(=O)c3ccc(C)cc3)/c(=N/NS(=O)(=O)c3ccc(C)cc3)oc12,-0.02% (inactive)
15,CC1(C)CC[C@@]2(C(=O)O)C(C1)C1=CCC3[C@@]4(C)CC[C@H](O)C(C)(C)C4CC[C@@]3(C)[C@]1(C)C[C@H]2O (stereo partly specified),30.7% (active)
16,CCOC(=O)Cn1c(=O)oc2cc(S(=O)(=O)N(C)Cc3ccco3)ccc21,1.29% (inactive)
17,Cc1ccc(S(=O)(=O)N2CCN(C(=O)Cc3sc(C)nc3-c3ccc(F)cc3)CC2)c(C)c1,-2.3% (inactive)
18,COC(=O)CSc1nc2ccccc2c(=O)n1Cc1ccccc1,-1.02% (inactive)
19,S=C(NCC1COc2ccccc2O1)Nc1ccc(Br)cc1 (stereo unspecified),6.93% (inactive)
20,COc1cc(C(F)(F)F)c(C(=O)N(C)c2ccc(Cl)cc2)cn1,-1.66% (inactive)
21,COc1ccc(C(=O)NNC(=S)NC(=O)c2ccccc2)cc1,55% (active)
22,COc1ccc(N2CCC(N3CCN(C)C(CCO)C3)CC2)cc1 (stereo unspecified),-0.23% (inactive)
23,COc1ccc(CCC(=O)c2ccc(OC)cc2)cc1,-2.31% (inactive)

row,Structure (SMILES),activation
1,c1ccc(C2CNCc3c2ccc2ccccc32)cc1 (stereo unspecified),22.4% (active)
2,CCOC(=O)N1CCN(C(=O)C2CC(c3ccc(F)cc3)=NO2)CC1 (stereo unspecified),0.22% (inactive)
3,COc1ccc(-c2csc3ncnc(N4CCN(S(=O)(=O)c5ccccc5C#N)CC4)c23)cc1,-0.22% (inactive)
4,CCNc1ccc(C(=O)OCC(=O)N2c3ccccc3NC(=O)C2(C)C)cc1[N+](=O)[O-],-1.03% (inactive)
5,COc1ccc(OC)c(NC(=S)N2CCc3ccccc3C2)c1,-1.2% (inactive)
6,COc1cc(/C=C2/SC(=S)N(Cc3ccccc3)C2=O)cc(OC)c1O,23.8% (active)
7,O=C(NC1CC1)C1=C[C@H](c2c[nH]c3ccccc23)C[C@H](OCc2ccc(CO)cc2)O1,-0.84% (inactive)
8,FC(F)(F)c1cc(-c2ccco2)nc(NCc2ccc(Cl)cc2)n1,0.65% (inactive)
9,O=C(/C=C/c1ccc2c(c1)OCCO2)c1ccc(O)cc1,1.57% (inactive)
10,COc1ccc(/C=C2\SC(=S)N(CCCC(=O)NC3CCCC3)C2=O)cc1OC,-1.19% (inactive)
11,O=C(CSc1nc2ncccc2[nH]1)Nc1ccc2c(c1)OCCO2,-2.32% (inactive)
12,COc1ccc(CNC(=O)c2nnn(CC(=O)Nc3cc(C)cc(C)c3)c2N)cc1,0.21% (inactive)
13,CCOC(=O)CN(C)S(=O)(=O)c1ccc(-c2cc(C(=O)OC)sc2C(F)(F)F)cc1,1.32% (inactive)
14,CCOc1cc(/C=C(\C#N)c2nc(-c3cccs3)c(NC(C)=O)s2)ccc1O,23.4% (active)
15,CNC(=O)c1csc(Cc2c(Cl)sc3ccc(Cl)cc23)n1,-2.05% (inactive)
16,O=C(CSc1ncnc2sccc12)N1CCN(C(=O)c2cccs2)CC1,1.17% (inactive)
17,O=C(Nc1ccc(O)cc1)c1ccc(NC(=O)c2ccco2)cc1,1.38% (inactive)
18,O=C(CNC(=O)c1ccccc1)Oc1ccc([N+](=O)[O-])cc1,2.42% (inactive)
19,CN(C)CCCN(C(=O)c1ccc(S(=O)(=O)N2CCCCCC2)cc1)c1nc2ccc(Br)cc2s1,20.8% (active)
20,CC1CCN(c2c(NCc3ccc(C(=O)NCc4ccccc4)cc3)c(=O)c2=O)CC1,0.21% (inactive)
21,COC(=O)c1sc(-c2ccc(C(C)(C)C)cc2)cc1NC(=O)/C=C/C(=O)O,21.9% (active)
22,Cc1cc(N2C(=O)C(O)=C(C(=O)c3ccc(C)o3)C2c2ccc(OCc3ccccc3)cc2)no1 (stereo unspecified),0.01% (inactive)
23,COc1ccc(N2CCN(C(=O)[C@@H](NC(=O)c3cc(OC)cc(OC)c3)C(C)C)CC2)cc1,-0.71% (inactive)

row,Structure (SMILES),activation
1,Fc1ccc(NC(=S)N2CCc3[nH]c4ccccc4c3C2)cc1,4.05% (inactive)
2,Cc1ccc(O)c(NC(=S)NC(=O)COc2ccc(Br)cc2)c1,51.9% (active)
3,CC1(C)CC[C@]2(C(=O)O)CC[C@]3(C)C(=CCC4[C@@]5(C)CC[C@H](O)C(C)(C)C5[C@H](O)C[C@]43C)[C@@H]2C1 (stereo partly specified),2.18% (inactive)
4,C#CCOCCOCCOCCNc1nc(N2CCN(C(=O)C([C@@H](C)CC)n3cc(C(N)COC(=O)C(F)(F)F)nn3)CC2)nc(N2CCN(C(=O)[C@H](Cc3ccc(O)cc3)n3cc(C(N)[C@H](C)CC)nn3)CC2)n1 (stereo partly specified),0.32% (inactive)
5,Cc1nc(-c2ccc(Cl)cc2)sc1C1(C)CC(c2ccccc2F)=NO1 (stereo unspecified),-0.58% (inactive)
6,C=CCN1C(=NC(=O)COc2ccccc2)SC2CS(=O)(=O)CC21 (stereo unspecified),1.7% (inactive)
7,COc1ccccc1CNS(=O)(=O)c1cc2c3c(c1)CCC(=O)N3CCC2,2.19% (inactive)
8,COC(=O)C1(S(=O)(=O)C2(C(=O)OC)CCCC2)CCCC1,-0.45% (inactive)
9,CCCCc1nc(NCCN)c(C#N)c2c1CSC(C)(C)C2,7.89% (inactive)
10,COC(=O)c1ccc(OCC(O)CN(CCO)CC(O)Cn2ccc3ccccc32)cc1 (stereo unspecified),3.04% (inactive)
11,Cc1ccc(CNC(=O)c2c(-c3ccccc3)noc2C)cc1,-1.84% (inactive)
12,Cc1ccc(NC(=S)NC(=O)c2ccc(-c3ccccc3)cc2)cc1,1.22% (inactive)
13,CCOc1cc(/C=C2/C(=N)N3OC(C)=CC3=NC2=O)ccc1OC,-0.04% (inactive)
14,O=c1[nH][nH]c(C(F)(F)F)c1C=NCc1ccccc1Cl,1.38% (inactive)
15,Cc1ccc(-c2nn(-c3ccccc3)cc2/C=N/NC(=O)c2ccc3c(c2)OCO3)cc1,-1.39% (inactive)
16,CCc1ccc(NC(=O)Cn2nnc(C(=O)NCc3ccc(OC)cc3)c2N)cc1,0.62% (inactive)
17,NS(=O)(=O)c1ccc(CNC(=O)c2cccc(S(=O)(=O)N3CCc4ccccc43)c2)cc1,-0.73% (inactive)
18,CN(C(=O)CN(CCO)CC(=O)N(C)C(C)(C)Cc1ccccc1)C(C)(C)Cc1ccccc1,50.2% (active)
19,O=S(=O)(NCCOc1cccc2cccnc12)c1ccc(F)cc1,3.57% (inactive)
20,Cc1onc(-c2ccccc2)c1C(=O)Nc1ccccc1C#N,-1.5% (inactive)
21,CN(C)S(=O)(=O)c1ccc(NC(=O)N2CCOCC2)cc1,-0.79% (inactive)
22,C=CCNC(=O)/C=C/c1ccc(C(C)C)cc1,-2.22% (inactive)
23,N#C/C(=C/c1ccc(N2CCCCC2)o1)C(=O)NCCc1c[nH]c2ccccc12,27.2% (active)

row,Structure (SMILES),activation
1,CCCc1ccc(OCC(=O)NNC(=S)NC(=O)c2ccco2)cc1,31.6% (active)
2,N#CC1(NC(=O)COC(=O)CCN=C2NS(=O)(=O)c3ccccc32)CCCCC1,0.35% (inactive)
3,COc1ccc(C(=O)NC(=S)NNC(=O)CCc2ccccc2)cc1,46% (active)
4,CCn1cc(CCC(=O)NCc2ccc(F)cc2)c2ccccc21,-1.14% (inactive)
5,Cc1nn(Cc2ccccc2)c(C)c1CNC(=O)c1ccc(F)c(S(=O)(=O)N2CCOCC2)c1,3.05% (inactive)
6,C=CCSc1nc2c(c(=O)[nH]c(=O)n2C)n1Cc1ccccc1,-0.23% (inactive)
7,c1ccc2c(CCN3CCNC[C@H]3Cc3cccc4ccccc34)cccc2c1,8.2% (inactive)
8,O=C(NCCCc1ccccc1)C(=O)NCC1OCCN1S(=O)(=O)c1ccccc1 (stereo unspecified),-0.3% (inactive)
9,CCN(CC)c1ccc2oc(=O)c(C)nc2c1,38% (active)
10,Cc1ccc(CNC(=O)c2ccc3c(c2)S(=O)(=O)c2ccccc2C3=O)cc1,-0.21% (inactive)
11,CCOc1ccc(C)cc1S(=O)(=O)NC1CCCCCC1,-1.02% (inactive)
12,CC(=O)Nc1ccc(S(=O)(=O)N(C)c2ccc(OCC(=O)OCC(=O)N3CCCCC3)cc2)cc1,0.24% (inactive)
13,Cc1ccc(C(=O)NNC(=O)C(C)Oc2ccc3ccccc3c2)o1 (stereo unspecified),1.07% (inactive)
14,COc1cc(OC)c(-n2c(C)cc(C=O)c2C)cc1Cl,-0.29% (inactive)
15,CN(C)S(=O)(=O)c1ccc(Oc2ccc(S(=O)(=O)N(C)C)cc2)cc1,23.4% (active)
16,COc1cc(/C=C(\C#N)c2nc3c(s2)CC(C)CC3)ccc1O (stereo unspecified),12.7% (inactive)
17,Cc1ccc(-c2cc(C(=O)NN)n[nH]2)o1,-1.85% (inactive)
18,O=C(CCCN1CCc2[nH]c3ccc(F)cc3c2C1)c1ccc(F)cc1,24.7% (active)
19,CCCc1cc(=O)[nH]c(SCC(=O)N2CCN(S(=O)(=O)c3ccc(C)cc3C)CC2)n1,-1.06% (inactive)
20,O=C(CCCN=C1NS(=O)(=O)c2ccccc21)OCC(=O)c1ccc(F)c(F)c1,30.8% (active)
21,Nc1c(C(=O)c2cccs2)sc2nsc(SCCN3CCCCC3)c12,50.2% (active)
22,N#C/C(=C/c1ccc(N2CCOCC2)o1)C(=O)N1CCOCC1,4.33% (inactive)
